The results in this text go back to PubChem BioAssay (NCI).

This is part of a sample that, as a whole, favours compounds with a hit. Of some 83,000 tested, about 20% had one in any assay.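 Single-dose data. Exposure time 48 hours. Values below 10 considered active.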 Unmarked numbers belong to inactive results. The source made the active and inactive calls.

Common to all, as to experiment: NCI-60 one-dose screen, 48 h (100 = growth as untreated, 0 = no growth, -100 = all killed)
One test deals with OVCAR-8 ovarian. The settings on record: 10 µM unless noted.
The next test has as its system OVCAR-5 ovarian. The settings on record: 10 µM unless noted.
The subject of another test is OVCAR-4 ovarian. Particulars: 10 µM unless noted.
The next test concerns SK-OV-3 ovarian. Particulars: 10 µM.
A further test deals with IGROV1 ovarian. Particulars: 10 µM unless noted.
For a further test, the system named is OVCAR-3 ovarian. The settings on record: 10 µM unless noted.
A further test concerns HS 578T breast. Particulars: 10 µM unless noted.
The subject of the next test is NCI/ADR-RES ovarian. The settings on record: 10 µM unless noted.
In the next test the test system is RPMI-8226 leukemia. Particulars: 10 µM.

As to `c1ccc2c(c1)oc1cc3c(cc12)nnc1cccn13`, the growth in the test on OVCAR-8 ovarian was 102%; with OVCAR-5 ovarian it was 116%; in the test with OVCAR-4 ovarian, 107%; in the test on SK-OV-3 ovarian, 108%; in the test on IGROV1 ovarian, 87.4%; in the test on OVCAR-3 ovarian, 107%. Also, the growth was 108% with HS 578T breast and 111% with NCI/ADR-RES ovarian.
Consider `COc1ccc(S(=O)(=O)ON=C2C=C(C)C(=O)C(C)=C2)cc1`, for which the growth was 35.1% in the test with RPMI-8226 leukemia; 93.1% in the test with OVCAR-8 ovarian; 103% in the test with OVCAR-5 ovarian; 55.4% in the test on OVCAR-4 ovarian; 66.9% with SK-OV-3 ovarian; 95% with IGROV1 ovarian. The growth is 101% with HS 578T breast and 98.5% in the test with NCI/ADR-RES ovarian.
Consider `COc1ccc(/C=C(\C#N)c2ccc(OC)cc2)cc1`, for which the growth was 55.8% in the test with RPMI-8226 leukemia; 81.9% in the test with OVCAR-8 ovarian; 85.1% in the test with OVCAR-5 ovarian; 81.8% in the test on OVCAR-4 ovarian; 74.9% in the test with SK-OV-3 ovarian; 62.6% in the test with OVCAR-3 ovarian. Also, in the test on HS 578T breast, the growth is 86.3%.
For `COc1cc(-c2nc(Nc3nc4ccccc4[nH]3)nc(N)c2C#N)cc(OC)c1OC`, the growth with OVCAR-8 ovarian was 79.6%; with OVCAR-5 ovarian it was 101%; with OVCAR-4 ovarian, 72.8%; with SK-OV-3 ovarian, 52.6%; in the test with IGROV1 ovarian, 43%; in the test with OVCAR-3 ovarian, 15.1%. In addition, the growth in the test with NCI/ADR-RES ovarian was 97.9%.
Turning to `C[C@]1(CO)C[C@@H](O)C[C@]2(C)[C@@H]1CC[C@@]13C[C@@H]4[C@@H](C[C@H]12)[C@]4(C)C3`, the growth in the test on RPMI-8226 leukemia was 114%; in the test on OVCAR-8 ovarian it was 105%; in the test on OVCAR-5 ovarian, 97.6%; with OVCAR-4 ovarian, 104%; in the test on IGROV1 ovarian it was 106%; in the test on OVCAR-3 ovarian, 113%. Besides, the growth in the test on HS 578T breast is 102%; in the test on NCI/ADR-RES ovarian, 105%.
For `Nc1ccccc1-c1n[nH]c(=O)[nH]c1=O`, the growth in the test with OVCAR-8 ovarian is 105%; in the test on OVCAR-5 ovarian it was 109%; in the test on OVCAR-4 ovarian, 94.3%; in the test on SK-OV-3 ovarian, 108%; in the test on IGROV1 ovarian, 108%; in the test on OVCAR-3 ovarian, 118%. Besides, the growth with HS 578T breast is 92.7%.
In the case of `Clc1ccc(Nc2nc(Nc3ccccc3)nc(Nc3ccc(-c4cc(-c5ccc(Cl)cc5)on4)cc3)n2)cc1`, the growth was 50.8% in the test with RPMI-8226 leukemia; 39.4% with OVCAR-8 ovarian; 87.2% in the test on OVCAR-5 ovarian; 64.6% in the test on OVCAR-4 ovarian; 91.2% with SK-OV-3 ovarian; 34.7% with IGROV1 ovarian. Also, the results for the growth with OVCAR-3 ovarian, with HS 578T breast and in the test on NCI/ADR-RES ovarian were 71.6%, 11.7% and 51.4%, respectively.
`NC(=O)c1c(Br)c(Br)c(Br)c(Br)c1C(=O)O` (tested in a mixture with another compound): the growth in the test with OVCAR-4 ovarian was 94.3%.
`CCSc1nnc2c3cc(Br)ccc3n(C)c2n1`: the growth is 97.2% in the test with OVCAR-8 ovarian; 105% in the test with OVCAR-5 ovarian; 98% in the test on OVCAR-4 ovarian; 105% in the test with SK-OV-3 ovarian; 90.8% with IGROV1 ovarian; 109% with OVCAR-3 ovarian. For the same compound, the growth in the test on HS 578T breast was 111%; in the test on NCI/ADR-RES ovarian, 109%.
Regarding `C=C(C)COC(=O)c1ccccc1C(=O)OCC1(C)CO1` (centres undefined), the growth in the test on RPMI-8226 leukemia was 110%; with OVCAR-8 ovarian, 95.6%; in the test on OVCAR-5 ovarian, 96.8%; in the test with OVCAR-4 ovarian, 110%; in the test on SK-OV-3 ovarian, 110%; in the test with OVCAR-3 ovarian it was 108%. Also, the growth in the test on HS 578T breast was 104%; in the test on NCI/ADR-RES ovarian, 101%.
For the compound `COc1nc2c(cc1S(=O)(=O)c1ccccc1)CCc1c-2cnn1-c1ccccc1`, the growth in the test on RPMI-8226 leukemia is 62.6%; in the test with OVCAR-8 ovarian it was 76.4%; in the test on OVCAR-5 ovarian, 81.1%; in the test with OVCAR-4 ovarian, 76.7%; with SK-OV-3 ovarian, 87.2%; with IGROV1 ovarian, 79.6%. Besides, the figures for the growth in the test on OVCAR-3 ovarian, in the test on HS 578T breast and in the test with NCI/ADR-RES ovarian were 88.9%, 85.2% and 80.8%, respectively.
For `Clc1ccc(C2=Nc3cccc4cccc(c34)N2)cc1Cl`, the growth in the test on RPMI-8226 leukemia is 56.8%; in the test with OVCAR-8 ovarian, 97.7%; in the test on OVCAR-5 ovarian, 126%; in the test on OVCAR-4 ovarian, 32.6%; with SK-OV-3 ovarian, 98.1%; with IGROV1 ovarian, 71.8%. For the same compound, the growth was 86% in the test on OVCAR-3 ovarian and 95.8% in the test on NCI/ADR-RES ovarian.
For `CS(=O)(=O)Nc1cccc(C(=O)NCc2ccc(N3CCOCC3)cc2)c1`, the growth in the test on OVCAR-8 ovarian is 104%; with OVCAR-5 ovarian, 107%; with OVCAR-4 ovarian it was 107%; in the test on SK-OV-3 ovarian, 107%; in the test on IGROV1 ovarian, 114%; in the test with OVCAR-3 ovarian, 108%. For the same compound, the growth in the test with HS 578T breast is 104%; with NCI/ADR-RES ovarian, 111%.
As to `COc1ccc(-n2ncc3c2ccc2cc(S(=O)(=O)c4ccccc4)c(=O)n(C)c23)cc1`, the growth with RPMI-8226 leukemia is 85.4%; in the test with OVCAR-8 ovarian it was 65.4%; with OVCAR-5 ovarian it was 98.4%; with OVCAR-4 ovarian, 6.65% (active); in the test on SK-OV-3 ovarian, 83.5%; in the test on IGROV1 ovarian it was 109%. Further, the growth is 49.5% in the test on HS 578T breast and 77.3% with NCI/ADR-RES ovarian.
`O=C(CCc1nnc2sc(/C=C\c3ccccc3)nn12)c1nc2ccccc2[nH]1`: the growth in the test with RPMI-8226 leukemia is 72%; in the test with OVCAR-8 ovarian, 92.7%; with OVCAR-5 ovarian, 116%; with SK-OV-3 ovarian, 97.2%; in the test on IGROV1 ovarian it was 96%; in the test with OVCAR-3 ovarian, 115%. For the same compound, the growth was 83.1% in the test on HS 578T breast and 89.5% in the test on NCI/ADR-RES ovarian.
For `CN1CCc2cccc3c2C1Cc1ccc(O)c(O)c1-3` (centres undefined), the growth in the test on OVCAR-8 ovarian is 89%; in the test on OVCAR-5 ovarian, 88.3%; in the test with SK-OV-3 ovarian, 102%; in the test on IGROV1 ovarian it was 76.2%; in the test on OVCAR-3 ovarian, 28%; in the test on HS 578T breast, 99.1%. Also, in the test on NCI/ADR-RES ovarian, the growth is 81%.
Take `O=S(=O)(/N=C1C=C/C(=N\S(=O)(=O)c2ccccc2)c2ccccc2\1)c1ccccc1`: the growth with RPMI-8226 leukemia was 77.9%; with OVCAR-8 ovarian it was 94.9%; with OVCAR-5 ovarian, 114%; in the test with OVCAR-4 ovarian, 91.9%; with SK-OV-3 ovarian it was 104%; in the test on IGROV1 ovarian it was 112%. The growth in the test on OVCAR-3 ovarian was 101%; in the test with HS 578T breast it was 112%; with NCI/ADR-RES ovarian it was 102%.
On to `COc1ccc(-c2nc3sc(C)cn3c2/C=C/C(=O)c2cc(OC)c(OC)c(OC)c2)cc1`, for which the growth is 31.5% in the test on RPMI-8226 leukemia; 35.7% in the test on OVCAR-8 ovarian; 113% with OVCAR-5 ovarian; 47.8% in the test with OVCAR-4 ovarian; 66.4% with SK-OV-3 ovarian; 67.1% with IGROV1 ovarian. The growth was 37.3% in the test on HS 578T breast and 21.8% with NCI/ADR-RES ovarian.
As for `C1CCC([PH+](C2CCCCC2)C2CCCCC2[PH+](C2CCCCC2)C2CCCCC2)CC1.[Au].[CH-]1CCCCC1CC1CCCC[N-]1` (centres undefined), the growth with OVCAR-4 ovarian was 37.5%; in the test with HS 578T breast, 18.3%; in the test with NCI/ADR-RES ovarian, 30.9%.
